Consider 16 compounds from PubChem BioAssay (EPA / NIEHS).

The target in assay [1] is rat CYP2C12, Cyp2c12 (gene 25011) (UniProt P11510). Briefly: NVS_ADME_rCYP2C12: NovaScreen (NVS) CYP450-related Enzyme Activity (ADME) Assay for rat CYP2C12 (AID 2283119). The method, boiled down: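 Fluorescent-substrate turnover by recombinant rat CYP2C12, measured at 0.5 h, normalized to acetonitrile vehicle. Chemicals screened first at a single 10 uM concentration in duplicate, with concentration series for actives.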

In assay [2] the target is rat CYP2C13, Cyp2c13 (gene 171521) (UniProt P20814). Briefly: NVS_ADME_rCYP2C13: NovaScreen (NVS) CYP450-related Enzyme Activity (ADME) Assay for rat CYP2C13 (AID 2283121). The method, boiled down:
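Inhibition is read as decreased fluorescent product formation, referenced to acetonitrile vehicle. Cell-free recombinant rat Cyp2c13 reaction ran 0.75 hour; compounds first at 10 uM in duplicate, then concentration series for actives.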

Assay [3] addresses human Caspase 5 (CASP5), CASP5 (gene 838) (UniProt P51878). The assay can be described thus: NVS_ENZ_hCASP5: NovaScreen (NVS) Enzymatic Assay for human Caspase 5 (CASP5) (AID 2283137). Put shortly:
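Fluorescent substrate readout of CASP5 activity (loss-of-signal), measured 2 h post-dose. Protein expressed in E. coli. Primary screen duplicate at 25 uM; actives meeting threshold (e.g., 30% inhibition) rerun singleton, max 50 uM.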

Assay [4] addresses human Dual Specificity Protein Phosphatase 3 (DUSP3), DUSP3 (gene 1845) (UniProt P51452). The assay can be described thus: NVS_ENZ_hDUSP3: NovaScreen (NVS) Enzymatic Assay for human Dual Specificity Protein Phosphatase 3 (DUSP3) (AID 2283152).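 Further: phosphatase activity of recombinant human DUSP3 on a fluorogenic substrate without cells.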 The method, boiled down:
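Cell-free fluorescence-intensity enzyme activity assay with recombinant protein and substrate; loss of signal fitted relative to DMSO baseline. Primary screen in duplicate at 25 uM, actives then run in concentration series; measured 0 h after dosing.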

The target of assay [5] is human Beta-secretase (BACE), BACE1 (gene 23621) (UniProt P56817). Briefly: NVS_ENZ_hBACE: NovaScreen (NVS) Enzymatic Assay for human Beta-secretase (BACE) (AID 2283140).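 Further: hits are inhibitors that reduce fluorescent substrate signal versus DMSO.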 Put shortly: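 SF9-expressed enzyme, cell-free; fluorescent substrate readout after 1 h. Screened at 25 uM single concentration, duplicate; hits retested in concentration series. Activity relative to DMSO baseline, loss-of-signal.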

Assay [6] deals with human Acetylcholinesterase (AChE), ACHE (gene 43) (UniProt P22303). The assay can be described thus: NVS_ENZ_hAChE: NovaScreen (NVS) Enzymatic Assay for human Acetylcholinesterase (AChE) (AID 2283129). The method, boiled down:
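Actives from a duplicate single-point screen (25 uM) were followed up in concentration series. Enzyme activity read by absorbance (colorimetric) 0.33 hour after dosing, cell-free, normalized to DMSO, with loss of signal scored.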

For assay [7], the target named is human Elastase, ELANE (gene 1991) (UniProt P08246). Briefly: NVS_ENZ_hElastase: NovaScreen (NVS) Enzymatic Assay for human Elastase (AID 2283153). The method, boiled down:
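Concentration-response to 50 uM max, run singly for chemicals passing a threshold (e.g., 30% inhibition) in a duplicate 25 uM single-point screen. Neutrophil-derived human elastase, absorbance read-out of enzyme activity at 1.5 h; DMSO baseline.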

The target of a further assay is Caspase-3 (Homo sapiens) (UniProt P42574). Briefly: NVS_ENZ_hCASP3: NovaScreen (NVS) Enzymatic Assay for human Caspase 3 (CASP3) (AID 2283139). Put shortly: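 Single-concentration screening at 25 uM in duplicate, with concentration-response follow-up to a 50 uM maximum for chemicals passing the threshold. Caspase-3 (human, E. coli-expressed) activity was read as substrate fluorescence after 1 h, with loss of signal relative to DMSO.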

Assay [8] concerns the target human Casein Kinase 1-delta (CK1D), CSNK1D (gene 1453) (UniProt P48730). Briefly: NVS_ENZ_hCK1D: NovaScreen (NVS) Enzymatic Assay for human Casein Kinase 1-delta (CK1D) (AID 2283148). The method, boiled down: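 Recombinant human CK1-delta, cell-free; fluorescent substrate with electrophoretic mobility-shift separation of product, read 1 h after dosing. Single 25 uM duplicate screen, then concentration-response up to 50 uM; loss of signal vs DMSO.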

Assay [9] deals with human AKT serine/threonine Kinase 1 (AKT1), AKT1 (gene 207) (UniProt P31749). Briefly: NVS_ENZ_hAKT1: NovaScreen (NVS) Enzymatic Assay for human AKT serine/threonine Kinase 1 (AKT1) (AID 2283138). The method, boiled down:
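Fluorescence and mobility-shift readout of kinase activity, taken 1 h post-dosing in a cell-free format with recombinant protein. Primary screen at 25 uM in duplicate; hits (e.g. 30% inhibition) retested in concentration series topping at 50 uM.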

For assay [10], the target named is human AKT serine/threonine Kinase 2 (AKT2), AKT2 (gene 208) (UniProt P31751). The assay can be described thus: NVS_ENZ_hAKT2: NovaScreen (NVS) Enzymatic Assay for human AKT serine/threonine Kinase 2 (AKT2) (AID 2283141). Put shortly: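 Cell-free fluorescence/electrophoretic mobility shift readout of recombinant human AKT2 activity, 1 h after chemical dosing. Duplicate primary screen at 25 uM, then singleton concentration-response up to 50 uM; loss of signal versus DMSO baseline.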

The target of assay [11] is human Colony Stimulating Factor 1 Receptor (CSF1R), CSF1R (gene 1436) (UniProt P07333). Briefly: NVS_ENZ_hCSF1R: NovaScreen (NVS) Enzymatic Assay for human Colony Stimulating Factor 1 Receptor (CSF1R) (AID 2283150). The method, boiled down: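 Compounds screened in duplicate at 25 uM, then concentration-response (top 50 uM) for those passing threshold such as 30% inhibition; recombinant CSF1R activity measured 1 h post-dosing via fluorescent substrate/product mobility-shift separation, loss of signal versus DMSO.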

Assay [12] addresses human Epidermal Growth Factor Receptor (EGFR), EGFR (gene 1956) (UniProt P00533). Briefly: NVS_ENZ_hEGFR: NovaScreen (NVS) Enzymatic Assay for human Epidermal Growth Factor Receptor (EGFR) (AID 2283151). Put shortly:
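Cell-free kinase assay, fluorescence plus electrophoretic mobility shift separating substrate and product, read 1 hour after dosing; loss of signal vs DMSO. Duplicate screen at 25 uM, then concentration-response to 50 uM.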

The next assay concerns rat CYP2C6, gene 293989. The assay can be described thus: NVS_ADME_rCYP2C6: NovaScreen (NVS) CYP450-related Enzyme Activity (ADME) Assay for rat CYP2C6 (AID 2283120). The method, boiled down:
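Compounds first tested in duplicate at 10 uM, hits (e.g. 30% inhibition) re-run in singleton dose series to a 20 uM top concentration. Enzyme activity of recombinant rat CYP2C6 measured via fluorescent substrate turnover after 1 h; acetonitrile baseline.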

A further assay relates to rat CYP3A1, gene 25642. Briefly: NVS_ADME_rCYP3A1: NovaScreen (NVS) CYP450-related Enzyme Activity (ADME) Assay for rat CYP3A1 (AID 2283126). Put shortly:
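Compounds went first at 10 uM duplicate, then to series with 20 uM maximum. Fluorescence from substrate turnover by the recombinant enzyme was measured 0.5 h post-dosing, inhibition scored against acetonitrile vehicle.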

In assay [13] the target is human AMP-activated Protein Kinase, alpha 1 (AMPKa1), PRKAA1 (gene 5562) (UniProt Q13131). Briefly: NVS_ENZ_hAMPKa1: NovaScreen (NVS) Enzymatic Assay for human AMP-activated Protein Kinase, alpha 1 (AMPKa1) (AID 2283130). Put shortly:
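Compounds were screened in duplicate at 25 uM, and those reaching ~30% inhibition were titrated up to 50 uM. The enzyme was recombinant human AMPKα1, and kinase turnover was read by fluorescence/mobility shift 1 h post-dosing as loss of signal versus DMSO.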

The target of assay [14] is human Caspase 8 (CASP8), CASP8 (gene 841) (UniProt Q14790). The assay can be described thus: NVS_ENZ_hCASP8: NovaScreen (NVS) Enzymatic Assay for human Caspase 8 (CASP8) (AID 2283146). The method, boiled down:
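The primary screen tested compounds in duplicate at a single 25 uM concentration, with actives followed up in concentration series. Activity of recombinant (E. coli) protease was measured by fluorescence 1 h post-dose, as signal loss against DMSO.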

Inconclusive results are not listed. The source made the active and inactive calls. How the source made its calls: active means hit-call score of the fitted dose curve at least 0.9, where 1 is the maximum; inconclusive means response in the unintended direction; inactive means score below 0.9.

Sequence of human Acetylcholinesterase (AChE), ACHE (gene 43) (P22303 whole entry, looked up): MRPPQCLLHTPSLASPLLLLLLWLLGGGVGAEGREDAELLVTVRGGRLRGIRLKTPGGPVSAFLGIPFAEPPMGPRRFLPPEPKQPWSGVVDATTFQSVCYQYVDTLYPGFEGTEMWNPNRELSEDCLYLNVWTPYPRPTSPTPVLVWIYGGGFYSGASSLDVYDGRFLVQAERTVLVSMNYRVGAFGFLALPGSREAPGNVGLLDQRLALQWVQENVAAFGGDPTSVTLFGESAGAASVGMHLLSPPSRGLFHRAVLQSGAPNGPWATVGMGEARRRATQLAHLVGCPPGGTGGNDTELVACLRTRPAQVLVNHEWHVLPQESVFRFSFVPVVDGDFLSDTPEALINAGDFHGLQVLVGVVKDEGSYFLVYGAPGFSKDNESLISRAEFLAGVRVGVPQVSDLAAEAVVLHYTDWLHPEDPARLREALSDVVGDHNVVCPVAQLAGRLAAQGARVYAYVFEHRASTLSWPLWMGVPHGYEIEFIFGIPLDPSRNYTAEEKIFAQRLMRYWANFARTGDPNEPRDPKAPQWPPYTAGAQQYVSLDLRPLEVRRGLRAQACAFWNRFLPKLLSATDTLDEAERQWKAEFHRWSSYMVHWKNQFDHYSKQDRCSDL
Sequence of human Beta-secretase (BACE), BACE1 (gene 23621) (P56817 whole entry, looked up): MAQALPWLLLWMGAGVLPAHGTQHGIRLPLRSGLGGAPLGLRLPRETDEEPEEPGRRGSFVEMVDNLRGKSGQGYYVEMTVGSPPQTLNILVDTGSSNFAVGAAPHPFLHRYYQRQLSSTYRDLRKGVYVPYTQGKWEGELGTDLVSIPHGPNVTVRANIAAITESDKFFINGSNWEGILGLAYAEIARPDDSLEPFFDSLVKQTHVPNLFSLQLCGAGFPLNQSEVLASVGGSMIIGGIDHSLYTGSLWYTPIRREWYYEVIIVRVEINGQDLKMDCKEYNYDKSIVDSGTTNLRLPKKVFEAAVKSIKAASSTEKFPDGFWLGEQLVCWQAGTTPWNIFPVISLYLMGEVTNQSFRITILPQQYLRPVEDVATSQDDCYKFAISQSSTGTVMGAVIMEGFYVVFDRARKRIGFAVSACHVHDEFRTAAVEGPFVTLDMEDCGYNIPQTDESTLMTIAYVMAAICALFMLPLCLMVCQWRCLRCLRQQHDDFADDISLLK
Sequence of human Caspase 5 (CASP5), CASP5 (gene 838) (P51878 whole entry, looked up): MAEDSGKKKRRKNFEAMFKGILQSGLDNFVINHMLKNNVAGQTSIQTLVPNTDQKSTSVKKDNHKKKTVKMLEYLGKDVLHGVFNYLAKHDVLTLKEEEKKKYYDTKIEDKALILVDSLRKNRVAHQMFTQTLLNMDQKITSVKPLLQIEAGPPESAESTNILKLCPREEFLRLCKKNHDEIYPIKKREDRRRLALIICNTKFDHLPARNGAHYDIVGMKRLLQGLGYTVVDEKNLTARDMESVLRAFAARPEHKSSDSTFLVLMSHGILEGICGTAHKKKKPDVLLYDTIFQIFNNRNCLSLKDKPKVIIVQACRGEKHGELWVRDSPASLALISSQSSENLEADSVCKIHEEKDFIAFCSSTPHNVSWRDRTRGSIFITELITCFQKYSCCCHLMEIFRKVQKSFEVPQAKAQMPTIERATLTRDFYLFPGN
Sequence of human Dual Specificity Protein Phosphatase 3 (DUSP3), DUSP3 (gene 1845) (P51452 whole entry, looked up): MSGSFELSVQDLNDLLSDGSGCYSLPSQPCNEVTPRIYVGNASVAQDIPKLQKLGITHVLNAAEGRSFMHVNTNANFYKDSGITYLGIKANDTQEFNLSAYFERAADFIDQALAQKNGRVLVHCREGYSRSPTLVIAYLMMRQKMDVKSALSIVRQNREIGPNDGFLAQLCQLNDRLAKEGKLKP
Sequence of rat CYP2C13, Cyp2c13 (gene 171521) (P20814 whole entry, looked up): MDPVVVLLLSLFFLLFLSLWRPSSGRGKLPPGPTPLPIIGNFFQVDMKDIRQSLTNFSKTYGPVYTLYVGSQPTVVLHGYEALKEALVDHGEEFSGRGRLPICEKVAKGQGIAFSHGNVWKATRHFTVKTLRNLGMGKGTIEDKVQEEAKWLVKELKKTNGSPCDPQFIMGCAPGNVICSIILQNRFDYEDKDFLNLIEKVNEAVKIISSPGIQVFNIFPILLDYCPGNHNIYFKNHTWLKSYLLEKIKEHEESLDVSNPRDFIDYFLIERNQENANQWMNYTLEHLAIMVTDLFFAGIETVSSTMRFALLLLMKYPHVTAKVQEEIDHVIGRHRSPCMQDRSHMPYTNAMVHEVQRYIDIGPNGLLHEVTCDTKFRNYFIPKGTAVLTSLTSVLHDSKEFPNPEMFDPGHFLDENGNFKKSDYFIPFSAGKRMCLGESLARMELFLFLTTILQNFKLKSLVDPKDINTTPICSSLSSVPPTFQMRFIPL
Sequence of rat CYP2C12, Cyp2c12 (gene 25011) (P11510 whole entry, looked up): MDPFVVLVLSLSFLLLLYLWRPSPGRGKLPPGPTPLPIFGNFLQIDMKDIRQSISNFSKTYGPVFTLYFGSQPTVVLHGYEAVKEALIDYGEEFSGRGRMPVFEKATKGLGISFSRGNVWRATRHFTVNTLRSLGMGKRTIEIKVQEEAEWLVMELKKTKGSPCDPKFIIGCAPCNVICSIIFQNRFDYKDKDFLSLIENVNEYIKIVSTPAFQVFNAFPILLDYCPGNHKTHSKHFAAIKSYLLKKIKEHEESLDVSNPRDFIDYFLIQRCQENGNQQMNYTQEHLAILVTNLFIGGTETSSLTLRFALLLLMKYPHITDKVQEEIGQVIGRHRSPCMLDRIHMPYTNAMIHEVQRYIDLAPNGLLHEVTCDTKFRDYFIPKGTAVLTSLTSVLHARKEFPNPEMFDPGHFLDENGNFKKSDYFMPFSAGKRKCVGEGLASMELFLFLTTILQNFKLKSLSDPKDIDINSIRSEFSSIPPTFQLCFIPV
Sequence of human Elastase, ELANE (gene 1991) (P08246 whole entry, looked up): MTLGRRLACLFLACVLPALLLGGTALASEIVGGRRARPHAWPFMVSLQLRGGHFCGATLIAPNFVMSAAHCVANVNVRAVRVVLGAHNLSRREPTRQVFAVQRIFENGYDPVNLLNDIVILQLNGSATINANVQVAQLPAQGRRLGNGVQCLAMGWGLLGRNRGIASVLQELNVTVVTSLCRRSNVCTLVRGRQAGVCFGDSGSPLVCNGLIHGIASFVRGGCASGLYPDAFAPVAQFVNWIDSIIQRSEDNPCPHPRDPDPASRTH
Sequence of human Epidermal Growth Factor Receptor (EGFR), EGFR (gene 1956) (P00533 whole entry, looked up): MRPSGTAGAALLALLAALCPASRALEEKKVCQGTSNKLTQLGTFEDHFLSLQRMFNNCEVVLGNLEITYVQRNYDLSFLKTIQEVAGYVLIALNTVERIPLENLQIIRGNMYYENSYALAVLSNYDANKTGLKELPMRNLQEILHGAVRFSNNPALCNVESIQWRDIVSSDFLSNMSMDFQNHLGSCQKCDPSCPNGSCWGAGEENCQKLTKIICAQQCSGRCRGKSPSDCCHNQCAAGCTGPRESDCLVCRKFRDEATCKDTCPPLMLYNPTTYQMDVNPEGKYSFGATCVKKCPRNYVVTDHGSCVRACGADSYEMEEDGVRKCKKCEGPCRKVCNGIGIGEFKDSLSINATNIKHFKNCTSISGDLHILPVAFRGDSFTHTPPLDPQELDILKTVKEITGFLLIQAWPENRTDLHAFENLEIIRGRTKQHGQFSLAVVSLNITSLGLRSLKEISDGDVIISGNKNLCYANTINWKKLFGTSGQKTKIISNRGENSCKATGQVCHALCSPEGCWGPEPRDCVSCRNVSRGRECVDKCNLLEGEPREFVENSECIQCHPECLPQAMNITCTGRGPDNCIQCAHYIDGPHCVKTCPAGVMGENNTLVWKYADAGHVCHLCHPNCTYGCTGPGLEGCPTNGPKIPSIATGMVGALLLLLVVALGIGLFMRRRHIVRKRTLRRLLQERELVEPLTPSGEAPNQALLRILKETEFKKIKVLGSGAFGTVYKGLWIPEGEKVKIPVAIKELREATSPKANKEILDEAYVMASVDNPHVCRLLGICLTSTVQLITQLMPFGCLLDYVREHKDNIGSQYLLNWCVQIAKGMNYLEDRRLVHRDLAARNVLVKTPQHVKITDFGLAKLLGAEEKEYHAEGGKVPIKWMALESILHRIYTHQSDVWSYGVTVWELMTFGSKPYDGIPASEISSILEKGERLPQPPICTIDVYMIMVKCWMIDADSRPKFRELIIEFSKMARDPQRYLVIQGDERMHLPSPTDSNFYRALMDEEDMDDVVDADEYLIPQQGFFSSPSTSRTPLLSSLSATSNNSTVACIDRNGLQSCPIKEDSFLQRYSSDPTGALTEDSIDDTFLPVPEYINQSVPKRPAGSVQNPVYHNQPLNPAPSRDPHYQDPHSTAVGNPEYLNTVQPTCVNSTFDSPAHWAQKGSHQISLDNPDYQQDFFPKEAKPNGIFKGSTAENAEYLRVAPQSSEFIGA
Sequence of Caspase-3 (Homo sapiens) (P42574 whole entry, looked up): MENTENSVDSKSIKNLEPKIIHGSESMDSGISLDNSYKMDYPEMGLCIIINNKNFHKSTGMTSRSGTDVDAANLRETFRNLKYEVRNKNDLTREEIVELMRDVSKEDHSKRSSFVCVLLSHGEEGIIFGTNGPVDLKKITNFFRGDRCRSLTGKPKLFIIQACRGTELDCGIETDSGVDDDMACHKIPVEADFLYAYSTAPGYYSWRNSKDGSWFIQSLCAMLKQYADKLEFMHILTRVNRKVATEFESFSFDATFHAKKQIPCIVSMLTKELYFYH
Sequence of human Caspase 8 (CASP8), CASP8 (gene 841) (Q14790 whole entry, looked up): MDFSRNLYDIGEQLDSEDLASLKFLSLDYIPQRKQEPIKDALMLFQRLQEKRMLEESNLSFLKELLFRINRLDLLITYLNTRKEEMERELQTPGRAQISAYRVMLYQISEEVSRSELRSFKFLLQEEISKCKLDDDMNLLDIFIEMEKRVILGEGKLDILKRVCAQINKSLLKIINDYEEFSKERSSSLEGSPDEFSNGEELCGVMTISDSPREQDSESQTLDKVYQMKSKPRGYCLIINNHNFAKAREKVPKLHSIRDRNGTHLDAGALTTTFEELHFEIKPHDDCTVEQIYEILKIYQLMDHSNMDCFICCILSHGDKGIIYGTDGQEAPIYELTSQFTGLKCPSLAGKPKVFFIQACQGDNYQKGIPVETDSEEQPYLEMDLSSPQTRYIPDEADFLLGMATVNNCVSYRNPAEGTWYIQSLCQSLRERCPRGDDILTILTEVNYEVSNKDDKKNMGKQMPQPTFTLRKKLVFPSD

Turning to `CCOC(=O)Nc1cccc(OC(=O)Nc2ccccc2)c1`, the AC50 was 10 µM (active) in [1] and 10.4 µM (active) in [2].

Consider `Nc1cccc2ccccc12`, for which the AC50 is 45.2 µM (active) in [3] and 17 µM (active) in assay [4].

Take `COc1cc2c(cc1OC)[C@@]13CCN4CC5=CCO[C@H]6CC(=O)N2[C@H]1[C@H]6[C@H]5C[C@H]43`: the AC50 in [5] was 6.44 µM (active).

`Oc1cccc2cccnc12`: the outcome in assay [6] was inactive.

Regarding `Fc1ccc(C2(Cn3cncn3)OC2c2ccccc2Cl)cc1` (configuration not stated), the AC50 in [2] is 0.377 µM (active).

For the compound `COc1cc(-c2ccc(N)c(OC)c2)ccc1N`, the AC50 was 13.8 µM (active) in assay [6], 16.4 µM (active) in assay [5], 7.49 µM (active) in assay [4] and 20.5 µM (active) in assay [7].

As to `Nc1ncc([N+](=O)[O-])s1`, the AC50 is 9.06 µM (active) in assay [3] and 2.36 µM (active) in assay [4].

For the compound `O=[N+]([O-])c1ccc(O)c([N+](=O)[O-])c1`, the compound was called inactive (with Caspase-3 (Homo sapiens); in [8]).

Regarding `CC(C)(C)c1cc(O)ccc1O`, in assay [6], the call was inactive.

With `ClC1(Cl)C2(Cl)C3(Cl)C4(Cl)C(Cl)(Cl)C5(Cl)C3(Cl)C1(Cl)C5(Cl)C24Cl` (configuration not stated), the result in assay [9], in assay [10], in assay [11], in assay [12] and in [4] was inactive. Further, the AC50 in assay [7] was 1.1 µM (active).

`CCN1CCC2(CC1)COc1cc3c(cc12)N(C(=O)c1ccc(-c2ccc(-c4nnc(C)o4)cc2C)cc1)CC3`: the AC50 was 4.69 µM (active) in [6] and 28.3 µM (active) in [5].

Turning to `CC1(C)CCC(Cc2ccc(Cl)cc2)C1(O)Cn1cncn1` (configuration not stated), the figures for the AC50 in [1] and in assay [2] were 5.15 µM (active) and 1.17 µM (active), respectively.

Take `COP(=S)(OC)Oc1ccc(Sc2ccc(OP(=S)(OC)OC)cc2)cc1`: the AC50 with rat CYP2C6, gene 293989 is 2.96 µM (active); in the assay with rat CYP3A1, gene 25642, 9.92 µM (active); in assay [5] it was 2.51 µM (active).

Consider `CC(=O)[O][Hg][c]1ccccc1`, for which the half-maximal activity concentration (AC50) in assay [6] is 40 µM (active); in assay [13], 14 µM (active); in assay [3], 1.8 µM (active); in the assay with Caspase-3 (Homo sapiens), 25 µM (active); in [14], 8.22 µM (active); in assay [12], 9.71 µM (active).

On to `COP(=S)(OC)Oc1c(Cl)cc(C)cc1Cl`, for which the AC50 in assay [4] was 20.9 µM (active).

With `O=c1[nH]c(=O)[nH]c(=O)[nH]1`, the compound was classed as inactive in assay [14].
